Our source for the composite z-score and z-score values is PubChem BioAssay.

SMILES strings stand for the structures. Activity calls are given as the source filed them.

The nature of experiment [1]: small molecules captured by biotinylated probe aFSTL3 – biochemical, small-molecule microarray, fluorescence 635/667, stem cell growth factor project, primary screen (AID 1064).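 Also: measures binding of the biotinylated anti-FSTL3 antibody to printed compounds.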 The following applies: higher = more signal.
Experiment [2] can be described thus: binders from COS7 lysate, DM2A8 probe, primary screen, torsin A project, cell lysate, small-molecule microarray, fluorescence 635/667 (AID 1065). The following applies: higher = more signal, COS7 lysate expressing mutant human TOR1A.
Experiment [3] can be described thus: small molecules captured by biotinylated probe aFGF2 – biochemical, small-molecule microarray, fluorescence 635/667, stem cell growth factor project, primary screen (AID 1067).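 Also: measures binding of biotinylated aFGF2 protein to printed compounds on slides; z-score merges feature fluorescence and signal-to-noise across triplicate slides.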 The following applies: higher = more signal.
Experiment [4] in a line: small molecules captured by biotinylated probe aFGF10 – biochemical, small-molecule microarray, fluorescence 635/667, stem cell growth factor project, primary screen (AID 1071).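 Also: score merges 667 nm spot intensity and signal to noise from triplicate slides.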 To be noted: higher = more signal.
Experiment [5] deals with Neurogenic locus notch homolog protein 2 (Homo sapiens) (UniProt Q04721). Kind of experiment: small molecules binding Notch2 protein – biochemical, small-molecule microarray, 635 nm fluorescence, stem cell growth factors, primary screen (AID 1073). The following applies: higher = more signal.
Experiment [6] has as its target Pro-neuregulin-1, membrane-bound isoform (Homo sapiens) (UniProt Q02297). Kind of experiment: small molecules binding neuregulin-1 protein – biochemical, small-molecule microarray, fluorescence 635/667, psychiatric disease protein project, primary screen (AID 1075).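 Also: score combines 667 nm spot fluorescence with signal to noise.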 The following applies: NRG1 binding, 635 nm fluorescence, higher = more signal.
Experiment [7] has as its system Neuregulin-1 EGF-like domain. Kind of experiment: small molecules binding NRG1 EGF domain – biochemical, small-molecule microarray, 635 nm fluorescence, primary screen (AID 1081).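 Also: binding of the protein to compounds printed on small-molecule microarray slides.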 The following applies: higher = more signal.
Experiment [8] is described as follows: FRG1 expression reporter modulators in myotubes – cell-based, C2C12 myotubes, firefly/Renilla luciferase, luminescence, FRG1 inhibition for FSHD, primary screen (AID 1084). To be noted: FRG1 promoter luciferase, higher = more signal, called active from +8 up or from −8 down.
Experiment [9] in a line: small molecules captured by biotinylated probe aFST – biochemical, small-molecule microarray, fluorescence 635/667, stem cell growth factor project, primary screen (AID 1086).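 Also: score merges 667 nm fluorescence with signal-to-noise of each printed compound spot.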 To be noted: higher = more signal.
A short description of experiment [10]: binders of probe aHhip on microarray, primary screen, stem cell growth factor project, biochemical, small-molecule microarray, fluorescence 635/667 (AID 1087).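 Also: score merges spot fluorescence at 667nm with spot signal to noise ratio.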 To be noted: higher = more signal.
In experiment [11] the test system is PRMT1 (protein arginine N-methyltransferase 1). Description: small molecules binding arginine methyltransferase PRMT1 – biochemical, small-molecule microarray, 635 nm fluorescence, primary screen (AID 1088).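 Also: binding of Prmt1 protein to compounds spotted on small-molecule microarray slides.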 To be noted: higher = more signal.
A short description of experiment [12]: growth effects on S. cerevisiae YJM789 – YJM789 clinical isolate, OD600, 24 h, basal, primary screen (AID 1089).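 Also: growth of clinical yeast isolate S. cerevisiae YJM 789 seeded 1000 cells per well; test concentration not given here.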 The following applies: higher = more signal, called active from +8 up or from −8 down.
A short description of experiment [13]: S. pombe growth modifiers, basal conditions – strain 972, OD600, 24 h, no modulator, primary screen (AID 1090).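 Also: basal condition with compound alone and no growth modifier present; test concentration not given here.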 The following applies: S. pombe 972 growth, higher = more signal, called active from +8 up or from −8 down.
The nature of experiment [14]: budding yeast growth modifiers under rapamycin – strain BY4716, OD600, 96 h, primary screen (AID 1091). Also: test concentration not given here. To be noted: S. cerevisiae BY4716 + rapamycin, higher = more signal, called active from +8 up or from −8 down.
The target of experiment [15] is Torsin-1A-interacting protein 2 (Homo sapiens) (UniProt Q8NFQ8). Description: small molecules binding lysate-expressed LULL1 – cell lysate, human LULL1 lysate, 635/667 nm fluorescence, primary screen (AID 1092).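 Also: probe is lysate of COS7 cells overexpressing human LULL1; score merges per-feature 667 nm fluorescence with signal-to-noise.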 To be noted: small-molecule microarray, hLULL1 lysate binding, 635 nm fluorescence; higher = more signal.
Sequence of Torsin-1A-interacting protein 2 (Homo sapiens) (Q8NFQ8 whole entry, looked up): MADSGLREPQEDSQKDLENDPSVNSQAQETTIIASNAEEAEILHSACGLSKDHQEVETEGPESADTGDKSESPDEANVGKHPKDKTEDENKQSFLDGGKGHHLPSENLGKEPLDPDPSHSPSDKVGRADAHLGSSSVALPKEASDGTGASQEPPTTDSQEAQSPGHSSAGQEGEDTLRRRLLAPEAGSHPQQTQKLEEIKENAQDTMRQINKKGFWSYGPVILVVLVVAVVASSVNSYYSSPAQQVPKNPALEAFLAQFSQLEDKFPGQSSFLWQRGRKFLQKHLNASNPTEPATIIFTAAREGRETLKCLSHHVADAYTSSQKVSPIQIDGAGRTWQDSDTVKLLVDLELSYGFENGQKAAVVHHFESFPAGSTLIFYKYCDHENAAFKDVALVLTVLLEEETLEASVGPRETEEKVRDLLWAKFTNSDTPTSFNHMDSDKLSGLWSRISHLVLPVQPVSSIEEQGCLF
The nature of experiment [16]: optical density change of DRC41 E. coli – strain DRC41, OD650, 24 h, E. coli filamentation project, primary screen (AID 1093).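 Also: MC1000 strain lacking acrAB efflux and sulA so SOS filamentation is blocked; test concentration not given here.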 To be noted: E. coli DRC41 growth, higher = more signal, called active from +8 up or from −8 down.
Experiment [17] in a line: probe aLefty2 binding to arrayed compounds – biochemical, biotinylated probe, 635/667 nm fluorescence, primary screen (AID 1094).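 Also: score merges spot fluorescence near 667 nm with spot signal-to-noise ratio.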 The following applies: small-molecule microarray, higher = more signal.
The subject of experiment [18] is Noggin (protein binding on small-molecule microarray). Kind of experiment: small molecules binding Noggin protein – biochemical, 635/667 nm fluorescence, primary screen (AID 1095).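 Also: score merges 667 nm feature fluorescence with signal to noise over triplicate slides.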 The following applies: 635 nm fluorescence, higher = more signal.
Experiment [19] concerns the target Neurogenic locus notch homolog protein 3 (Homo sapiens) (UniProt Q9UM47). Description: small molecules binding NOTCH3 protein – biochemical, 635/667 nm fluorescence, primary screen (AID 1096). To be noted: small-molecule microarray, 635 nm fluorescence, higher = more signal.
Experiment [20] in a line: probe aEGFR binding to arrayed compounds – biochemical, biotinylated probe, 635/667 nm fluorescence, primary screen (AID 1097).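 Also: probe is a biotinylated anti-EGFR antibody binding compounds printed on slides; score combines fluorescence near 667 nm and signal to noise of each spot.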 To be noted: small-molecule microarray, higher = more signal.

Sequence of Neurogenic locus notch homolog protein 3 (Homo sapiens) (Q9UM47 whole entry, looked up): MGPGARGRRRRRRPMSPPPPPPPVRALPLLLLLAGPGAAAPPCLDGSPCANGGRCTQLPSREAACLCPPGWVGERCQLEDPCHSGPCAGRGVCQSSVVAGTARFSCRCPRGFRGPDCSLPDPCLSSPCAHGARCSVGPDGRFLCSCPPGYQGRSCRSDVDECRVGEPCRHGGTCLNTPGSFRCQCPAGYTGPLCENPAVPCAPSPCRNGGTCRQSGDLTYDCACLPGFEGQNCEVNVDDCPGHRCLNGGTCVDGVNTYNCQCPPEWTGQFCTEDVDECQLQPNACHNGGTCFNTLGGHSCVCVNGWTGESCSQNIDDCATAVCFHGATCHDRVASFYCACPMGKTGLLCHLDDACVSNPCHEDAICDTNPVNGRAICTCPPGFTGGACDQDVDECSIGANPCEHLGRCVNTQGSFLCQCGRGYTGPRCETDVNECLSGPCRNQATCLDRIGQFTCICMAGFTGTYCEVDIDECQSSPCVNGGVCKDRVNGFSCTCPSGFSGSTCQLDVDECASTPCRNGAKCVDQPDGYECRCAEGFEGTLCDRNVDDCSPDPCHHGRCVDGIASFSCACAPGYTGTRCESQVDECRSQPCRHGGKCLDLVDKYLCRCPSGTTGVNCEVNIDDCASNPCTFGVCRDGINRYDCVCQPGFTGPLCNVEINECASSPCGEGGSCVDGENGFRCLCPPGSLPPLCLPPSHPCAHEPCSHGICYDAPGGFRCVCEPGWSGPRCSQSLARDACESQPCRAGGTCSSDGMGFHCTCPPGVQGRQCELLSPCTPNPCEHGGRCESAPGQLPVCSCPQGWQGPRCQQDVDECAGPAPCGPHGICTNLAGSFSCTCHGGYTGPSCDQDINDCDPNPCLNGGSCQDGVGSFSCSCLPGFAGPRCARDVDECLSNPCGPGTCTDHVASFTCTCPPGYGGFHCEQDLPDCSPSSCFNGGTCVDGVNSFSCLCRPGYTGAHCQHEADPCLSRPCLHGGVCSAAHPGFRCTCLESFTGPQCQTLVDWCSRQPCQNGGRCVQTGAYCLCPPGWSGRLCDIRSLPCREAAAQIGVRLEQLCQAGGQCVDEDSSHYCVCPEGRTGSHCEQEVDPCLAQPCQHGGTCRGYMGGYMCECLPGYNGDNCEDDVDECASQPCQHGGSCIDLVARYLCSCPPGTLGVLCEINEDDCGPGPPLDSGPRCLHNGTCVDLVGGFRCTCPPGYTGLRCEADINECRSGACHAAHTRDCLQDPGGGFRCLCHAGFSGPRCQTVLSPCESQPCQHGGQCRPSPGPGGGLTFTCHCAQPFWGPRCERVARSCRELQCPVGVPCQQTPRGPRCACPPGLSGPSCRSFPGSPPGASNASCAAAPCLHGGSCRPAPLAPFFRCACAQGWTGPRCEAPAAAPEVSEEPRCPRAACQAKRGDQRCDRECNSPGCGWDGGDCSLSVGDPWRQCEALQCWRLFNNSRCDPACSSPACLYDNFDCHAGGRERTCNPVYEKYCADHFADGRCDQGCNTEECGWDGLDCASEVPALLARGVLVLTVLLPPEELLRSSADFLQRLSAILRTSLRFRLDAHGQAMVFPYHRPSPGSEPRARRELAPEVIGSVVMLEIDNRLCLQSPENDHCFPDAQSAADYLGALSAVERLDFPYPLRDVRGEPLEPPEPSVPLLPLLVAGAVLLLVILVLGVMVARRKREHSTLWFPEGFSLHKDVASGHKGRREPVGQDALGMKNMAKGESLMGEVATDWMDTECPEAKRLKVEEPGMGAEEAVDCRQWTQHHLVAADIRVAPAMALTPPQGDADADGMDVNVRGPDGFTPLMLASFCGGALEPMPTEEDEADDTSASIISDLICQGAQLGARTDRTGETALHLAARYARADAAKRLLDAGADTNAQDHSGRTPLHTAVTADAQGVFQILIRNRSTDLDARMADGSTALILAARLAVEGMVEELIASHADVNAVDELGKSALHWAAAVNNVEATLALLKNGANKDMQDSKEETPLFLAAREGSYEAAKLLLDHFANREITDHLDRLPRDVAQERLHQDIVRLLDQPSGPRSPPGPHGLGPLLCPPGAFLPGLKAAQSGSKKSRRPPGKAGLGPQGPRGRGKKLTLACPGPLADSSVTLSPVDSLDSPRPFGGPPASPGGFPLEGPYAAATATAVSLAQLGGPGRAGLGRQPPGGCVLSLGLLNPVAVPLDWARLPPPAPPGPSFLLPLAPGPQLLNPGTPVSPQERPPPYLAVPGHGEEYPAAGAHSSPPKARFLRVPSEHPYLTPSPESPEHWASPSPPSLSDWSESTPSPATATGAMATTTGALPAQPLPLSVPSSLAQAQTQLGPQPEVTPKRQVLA
Sequence of Pro-neuregulin-1, membrane-bound isoform (Homo sapiens) (Q02297 whole entry, looked up, the tested form may be a part, canonical isoform): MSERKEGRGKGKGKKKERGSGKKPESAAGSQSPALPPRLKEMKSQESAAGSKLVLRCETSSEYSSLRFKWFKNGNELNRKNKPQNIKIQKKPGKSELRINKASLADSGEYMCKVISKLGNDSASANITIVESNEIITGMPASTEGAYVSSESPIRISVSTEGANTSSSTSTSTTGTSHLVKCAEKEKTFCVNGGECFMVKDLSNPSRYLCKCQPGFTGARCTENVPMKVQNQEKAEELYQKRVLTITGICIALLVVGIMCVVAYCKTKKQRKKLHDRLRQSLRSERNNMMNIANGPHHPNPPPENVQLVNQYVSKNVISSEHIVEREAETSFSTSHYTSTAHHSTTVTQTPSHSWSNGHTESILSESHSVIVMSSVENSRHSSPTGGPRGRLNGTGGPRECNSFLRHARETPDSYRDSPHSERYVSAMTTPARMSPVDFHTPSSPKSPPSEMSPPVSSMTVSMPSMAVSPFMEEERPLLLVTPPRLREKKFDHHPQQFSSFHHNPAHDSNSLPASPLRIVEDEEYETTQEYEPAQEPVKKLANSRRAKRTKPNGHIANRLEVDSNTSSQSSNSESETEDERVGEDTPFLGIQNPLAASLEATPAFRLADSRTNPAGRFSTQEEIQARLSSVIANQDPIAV

In the case of `COCCOC(=O)N1C(=O)[C@@]2(c3cc(C#CCNC(N)=O)ccc31)[C@H](c1ccccc1OCCO)N1[C@H](c3ccccc3)[C@H](c3ccccc3)OC(=O)[C@H]1[C@@H]2C(=O)N1CCCCCCC1`, the composite z-score in [1] was 1.63; in [2], 0.646; in experiment [3], 0.0495; in experiment [4] it was 0.57; in [5], 0.725; in experiment [6], 0.665. In addition, the composite z-score was 1.1 in experiment [7]; 1.29 in experiment [9]; 1 in [10]; 1.49 in experiment [11]; 1.79 in experiment [15]; 0.365 in experiment [17]. Also, the composite z-score was 0.911 in experiment [18], 1.11 in [19] and -0.0121 in experiment [20]. Also, the z-score in experiment [8] was 0.515 (inactive); in experiment [12], 0.221 (inactive); in [13] it was 0.47 (inactive); in experiment [14], 2.37 (inactive); in [16], -0.515 (inactive).
As to `COc1ccc([Si](C)(C)[C@H]2[C@H](CC(=O)N(CCO)Cc3ccccc3)O[C@@]3(C(=O)N(Cc4ccc(N5C(=O)c6cccc7cccc5c67)cc4)c4ccccc43)[C@@H]2C)cc1`, the composite z-score was -0.0915 in experiment [1]; 0.285 in experiment [2]; -0.0249 in [3]; 0.479 in [4]; 0.141 in [5]; 1.14 in [6]. Besides, the composite z-score in [7] is 1.14; in [9], 0.193; in experiment [10], 0.12; in [11] it was 1.48; in experiment [15] it was 2.15; in experiment [17], 0.748. The composite z-score in experiment [18] turned out to be 1.36; in experiment [19], 1.12; in experiment [20] it was 0.0059. In addition, the z-score in [8] was -3.26 (inactive); in [12] it was 0.614 (inactive); in experiment [13], 0.685 (inactive); in experiment [14], 2.87 (inactive); in experiment [16], 0.222 (inactive).
For the compound `NCCCCCCNC(=O)[C@@H]1C[C@@H]2C(=O)NCC(=O)N2[C@@H]1c1cccc(OCCO)c1`, the composite z-score is 0.403 in experiment [1]; 0.641 in experiment [2]; 0.047 in experiment [3]; 0.847 in [4]; 1.2 in experiment [5]; 0.982 in [6]. For the same compound, the composite z-score in experiment [7] was 1.22; in experiment [9], 0.543; in experiment [10], 0.385; in experiment [11], 1.37; in experiment [15], 2.11; in experiment [17], 0.0997. Moreover, the composite z-score was found to be 1.12 in experiment [18], 0.783 in experiment [19] and 0.0988 in experiment [20]. The z-score is 0.726 (inactive) in experiment [8]; -0.205 (inactive) in experiment [12]; -0.542 (inactive) in [13]; -0.138 (inactive) in experiment [14]; 1.04 (inactive) in experiment [16].
In the case of `C=CCNC(=O)[C@@H]1[C@H]2C(=O)O[C@H](c3ccccc3)[C@H](c3ccccc3)N2[C@H](c2ccc(OCCO)cc2)[C@@]12C(=O)N(C(=O)OCCOC)c1ccccc12`, the composite z-score in [1] is -0.156; in experiment [2] it was 1.08; in experiment [3], 0.0021; in [4] it was 0.591; in experiment [5] it was 0.964; in experiment [6], 1.05. Further, the composite z-score in experiment [7] was 1.25; in experiment [9] it was 0.954; in experiment [10], 0.0053; in experiment [11] it was 1.53; in experiment [15] it was 2.92; in experiment [17], -0.0267. Moreover, the composite z-score in experiment [18] is 1.04; in [19] it was 1.06; in [20] it was 0.0413. Besides, the z-score in experiment [8] was 0.0023 (inactive); in [12], 2.46 (inactive); in experiment [13], 1.67 (inactive); in experiment [14] it was 5.18 (inactive); in [16], 0.246 (inactive).
In the case of `[N-]=[N+]=NCc1ccccc1C[C@@]1(C(N)=O)N=C(c2ccc(OCCCO)cc2)O[C@@H]1c1ccccc1N=[N+]=[N-]`, the composite z-score in experiment [1] is -0.459; in experiment [2] it was -0.0227; in experiment [3], 0.0131; in experiment [4], 1.15; in [5] it was 1.43; in experiment [6] it was 1.38. The composite z-score in experiment [7] stood at 1.07; in experiment [9], 0.926; in [10], 0.0722; in [11] it was 1.28; in [15], 3.22; in experiment [17], 0.137. The composite z-score was 0.0508 in [18], 0.516 in experiment [19] and 0.0766 in experiment [20]. Besides, the z-score was -0.739 (inactive) in [8]; -0.506 (inactive) in experiment [12]; -0.292 (inactive) in [13]; -0.531 (inactive) in experiment [14]; -0.331 (inactive) in [16].
